The text below walks through data of publication PMC11006913.

Changes are numbered by the printed parent chain.

Holding throughout (test): PBM; 200 nM protein, PBS
Details in all cases: dsDNA, one strand shown

For assay [1], the target named is HESX1 (Homo sapiens, UniProt Q9UBX0 95-180, R165K).
Assay [2] addresses HESX1 (Homo sapiens, UniProt Q9UBX0 95-180).
Assay [3] concerns the target HESX1 (Homo sapiens, UniProt Q9UBX0 95-180, R109Q).
The target in assay [4] is HESX1 (Homo sapiens, UniProt Q9UBX0 95-180, P111T).
Chain of HESX1 (Homo sapiens, UniProt Q9UBX0 95-180, P111T) (Q9UBX0 95-180 P111T): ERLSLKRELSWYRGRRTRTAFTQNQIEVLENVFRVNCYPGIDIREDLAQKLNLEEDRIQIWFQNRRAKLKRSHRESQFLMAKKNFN
Assay [5] concerns the target HESX1 (Homo sapiens, UniProt Q9UBX0 95-180, F115L).
Assay [6] deals with HOXB4 (Homo sapiens, UniProt P17483 148-234).
Chain of HOXB4 (Homo sapiens, UniProt P17483 148-234) (P17483 148-234): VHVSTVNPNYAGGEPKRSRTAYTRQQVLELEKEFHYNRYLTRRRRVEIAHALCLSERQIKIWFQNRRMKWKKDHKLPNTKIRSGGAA
The target in assay [7] is CRX (Homo sapiens, UniProt O43186 26-111).
Chain of CRX (Homo sapiens, UniProt O43186 26-111) (O43186 26-111): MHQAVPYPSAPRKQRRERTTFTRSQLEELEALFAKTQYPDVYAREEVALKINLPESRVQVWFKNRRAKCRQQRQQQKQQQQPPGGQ
The target of assay [8] is T1, PAX4 (Homo sapiens, UniProt O43316 9-242, R200K).
T1 sequence: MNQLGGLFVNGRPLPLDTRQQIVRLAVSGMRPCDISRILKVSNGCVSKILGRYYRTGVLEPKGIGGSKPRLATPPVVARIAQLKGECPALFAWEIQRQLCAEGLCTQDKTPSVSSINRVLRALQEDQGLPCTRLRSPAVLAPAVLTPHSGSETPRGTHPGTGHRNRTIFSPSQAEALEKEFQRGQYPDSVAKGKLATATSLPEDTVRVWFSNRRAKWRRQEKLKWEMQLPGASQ

In assay [9] the target is T2, PAX4 (Homo sapiens, UniProt O43316 9-242).
T2 sequence: T1 sequence with K192R

Assay [10] addresses HOXB4 (Homo sapiens, UniProt P17483 148-234, V174I).
Assay [11] concerns the target T3, NKX2-6 (Homo sapiens, UniProt A6NCS4 118-204, R150C).
T3 sequence: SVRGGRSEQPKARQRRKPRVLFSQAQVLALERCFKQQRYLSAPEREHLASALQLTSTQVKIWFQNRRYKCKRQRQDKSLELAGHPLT

The target of assay [12] is CRX (Homo sapiens, UniProt O43186 26-111, E42D).
Chain of CRX (Homo sapiens, UniProt O43186 26-111, E42D) (O43186 26-111 E42D): as the sequence (O43186 26-111) above, with E17D counted along it
In assay [13] the target is T4, PAX4 (Homo sapiens, UniProt O43316 9-242, R200Q).
T4 sequence: T1 sequence with K192Q

In assay [14] the target is T5, PAX4 (Homo sapiens, UniProt O43316 9-242, F177V).
T5 sequence: T1 sequence with F169V, K192R

The target in assay [15] is T6, PAX4 (Homo sapiens, UniProt O43316 9-242, F177Y).
T6 sequence: T1 sequence with F169Y, K192R

Assay [16] addresses T7, PAX4 (Homo sapiens, UniProt O43316 9-242, R227W).
T7 sequence: T1 sequence with K192R, R219W

Assay [17] deals with CRX (Homo sapiens, UniProt O43186 26-111, R41L).
Chain of CRX (Homo sapiens, UniProt O43186 26-111, R41L) (O43186 26-111 R41L): as the sequence (O43186 26-111) above, with R16L counted along it

Chain of HESX1 (Homo sapiens, UniProt Q9UBX0 95-180) (Q9UBX0 95-180): as the sequence (Q9UBX0 95-180 P111T) above, with T17P counted along it
Chain of HESX1 (Homo sapiens, UniProt Q9UBX0 95-180, F115L) (Q9UBX0 95-180 F115L): as the sequence (Q9UBX0 95-180 P111T) above, with T17P, F21L counted along it
Chain of HESX1 (Homo sapiens, UniProt Q9UBX0 95-180, R109Q) (Q9UBX0 95-180 R109Q): as the sequence (Q9UBX0 95-180 P111T) above, with R15Q, T17P counted along it
Chain of HESX1 (Homo sapiens, UniProt Q9UBX0 95-180, R165K) (Q9UBX0 95-180 R165K): as the sequence (Q9UBX0 95-180 P111T) above, with T17P, R71K counted along it
Chain of HOXB4 (Homo sapiens, UniProt P17483 148-234, V174I) (P17483 148-234 V174I): as the sequence (P17483 148-234) above, with V27I counted along it

With AAGGAGGC, the binding signal in assay [1] is 6.49 upbm affinity estimate (log intensity, higher = more binding, comparable within an allelic series); in assay [2], 6.42 upbm affinity estimate (log intensity, higher = more binding, comparable within an allelic series); in [3], 6.53 upbm affinity estimate (log intensity, higher = more binding, comparable within an allelic series); in assay [4], 6.52 upbm affinity estimate (log intensity, higher = more binding, comparable within an allelic series); in assay [5], 6.51 upbm affinity estimate (log intensity, higher = more binding, comparable within an allelic series).

Turning to TGAGCGCA, the binding signal in assay [1] is 6.52 upbm affinity estimate (log intensity, higher = more binding, comparable within an allelic series); in [2], 6.51 upbm affinity estimate (log intensity, higher = more binding, comparable within an allelic series); in [3], 6.51 upbm affinity estimate (log intensity, higher = more binding, comparable within an allelic series); in assay [4] it was 6.49 upbm affinity estimate (log intensity, higher = more binding, comparable within an allelic series); in [5] it was 6.46 upbm affinity estimate (log intensity, higher = more binding, comparable within an allelic series).

As to CTAGGCCC, the binding signal in [1] is 6.43 upbm affinity estimate (log intensity, higher = more binding, comparable within an allelic series); in assay [2], 6.46 upbm affinity estimate (log intensity, higher = more binding, comparable within an allelic series); in [3] it was 6.51 upbm affinity estimate (log intensity, higher = more binding, comparable within an allelic series); in [4], 6.58 upbm affinity estimate (log intensity, higher = more binding, comparable within an allelic series); in assay [5], 6.46 upbm affinity estimate (log intensity, higher = more binding, comparable within an allelic series).

On to CCAGCCCA, for which the binding signal is 6.4 upbm affinity estimate (log intensity, higher = more binding, comparable within an allelic series) in [1]; 6.43 upbm affinity estimate (log intensity, higher = more binding, comparable within an allelic series) in assay [2]; 6.47 upbm affinity estimate (log intensity, higher = more binding, comparable within an allelic series) in [3]; 6.48 upbm affinity estimate (log intensity, higher = more binding, comparable within an allelic series) in assay [4]; 6.55 upbm affinity estimate (log intensity, higher = more binding, comparable within an allelic series) in assay [5].

As for CCGAGTCG, the binding signal in [1] is 6.6 upbm affinity estimate (log intensity, higher = more binding, comparable within an allelic series); in assay [2] it was 6.58 upbm affinity estimate (log intensity, higher = more binding, comparable within an allelic series); in assay [3] it was 6.45 upbm affinity estimate (log intensity, higher = more binding, comparable within an allelic series); in assay [4], 6.56 upbm affinity estimate (log intensity, higher = more binding, comparable within an allelic series); in assay [5] it was 6.36 upbm affinity estimate (log intensity, higher = more binding, comparable within an allelic series).

CGCCAGGC: the binding signal is 6.38 upbm affinity estimate (log intensity, higher = more binding, comparable within an allelic series) in assay [1]; 6.37 upbm affinity estimate (log intensity, higher = more binding, comparable within an allelic series) in assay [2]; 6.46 upbm affinity estimate (log intensity, higher = more binding, comparable within an allelic series) in [3]; 6.32 upbm affinity estimate (log intensity, higher = more binding, comparable within an allelic series) in [4]; 6.44 upbm affinity estimate (log intensity, higher = more binding, comparable within an allelic series) in assay [5].

CAGTGTCG: the binding signal in assay [1] was 6.55 upbm affinity estimate (log intensity, higher = more binding, comparable within an allelic series); in assay [2], 6.52 upbm affinity estimate (log intensity, higher = more binding, comparable within an allelic series); in [3], 6.61 upbm affinity estimate (log intensity, higher = more binding, comparable within an allelic series); in assay [4], 6.51 upbm affinity estimate (log intensity, higher = more binding, comparable within an allelic series); in assay [5] it was 6.58 upbm affinity estimate (log intensity, higher = more binding, comparable within an allelic series).

As for TCCTGCCA, the binding signal in [1] was 6.57 upbm affinity estimate (log intensity, higher = more binding, comparable within an allelic series); in [2], 6.47 upbm affinity estimate (log intensity, higher = more binding, comparable within an allelic series); in assay [3], 6.52 upbm affinity estimate (log intensity, higher = more binding, comparable within an allelic series); in assay [4] it was 6.56 upbm affinity estimate (log intensity, higher = more binding, comparable within an allelic series); in assay [5] it was 6.6 upbm affinity estimate (log intensity, higher = more binding, comparable within an allelic series).

As to GACGGCGA, the binding signal is 6.46 upbm affinity estimate (log intensity, higher = more binding, comparable within an allelic series) in [1]; 6.46 upbm affinity estimate (log intensity, higher = more binding, comparable within an allelic series) in assay [2]; 6.44 upbm affinity estimate (log intensity, higher = more binding, comparable within an allelic series) in assay [3]; 6.52 upbm affinity estimate (log intensity, higher = more binding, comparable within an allelic series) in assay [4]; 6.44 upbm affinity estimate (log intensity, higher = more binding, comparable within an allelic series) in assay [5].

ACGCCTAC: the binding signal was 6.48 upbm affinity estimate (log intensity, higher = more binding, comparable within an allelic series) in assay [1]; 6.44 upbm affinity estimate (log intensity, higher = more binding, comparable within an allelic series) in assay [2]; 6.44 upbm affinity estimate (log intensity, higher = more binding, comparable within an allelic series) in assay [3]; 6.5 upbm affinity estimate (log intensity, higher = more binding, comparable within an allelic series) in [4]; 6.46 upbm affinity estimate (log intensity, higher = more binding, comparable within an allelic series) in assay [5].

On to CCACTGCG, for which the binding signal in [1] was 6.48 upbm affinity estimate (log intensity, higher = more binding, comparable within an allelic series); in assay [2], 6.49 upbm affinity estimate (log intensity, higher = more binding, comparable within an allelic series); in assay [3] it was 6.5 upbm affinity estimate (log intensity, higher = more binding, comparable within an allelic series); in assay [4], 6.5 upbm affinity estimate (log intensity, higher = more binding, comparable within an allelic series); in assay [5] it was 6.42 upbm affinity estimate (log intensity, higher = more binding, comparable within an allelic series).

As to CGCCACGA, the binding signal is 6.55 upbm affinity estimate (log intensity, higher = more binding, comparable within an allelic series) in assay [1]; 6.36 upbm affinity estimate (log intensity, higher = more binding, comparable within an allelic series) in assay [2]; 6.47 upbm affinity estimate (log intensity, higher = more binding, comparable within an allelic series) in [3]; 6.47 upbm affinity estimate (log intensity, higher = more binding, comparable within an allelic series) in assay [4]; 6.57 upbm affinity estimate (log intensity, higher = more binding, comparable within an allelic series) in assay [5].

In the case of AGCACGCT, the binding signal was 6.37 upbm affinity estimate (log intensity, higher = more binding, comparable within an allelic series) in assay [1]; 6.39 upbm affinity estimate (log intensity, higher = more binding, comparable within an allelic series) in [2]; 6.5 upbm affinity estimate (log intensity, higher = more binding, comparable within an allelic series) in assay [3]; 6.4 upbm affinity estimate (log intensity, higher = more binding, comparable within an allelic series) in assay [4]; 6.46 upbm affinity estimate (log intensity, higher = more binding, comparable within an allelic series) in assay [5].

Turning to GGCGCTAC, the binding signal in assay [1] is 6.32 upbm affinity estimate (log intensity, higher = more binding, comparable within an allelic series); in [2], 6.38 upbm affinity estimate (log intensity, higher = more binding, comparable within an allelic series); in assay [3], 6.35 upbm affinity estimate (log intensity, higher = more binding, comparable within an allelic series); in [4], 6.43 upbm affinity estimate (log intensity, higher = more binding, comparable within an allelic series); in assay [5], 6.32 upbm affinity estimate (log intensity, higher = more binding, comparable within an allelic series).

Regarding CAGAACGC, the binding signal in assay [1] was 6.46 upbm affinity estimate (log intensity, higher = more binding, comparable within an allelic series); in assay [2], 6.44 upbm affinity estimate (log intensity, higher = more binding, comparable within an allelic series); in assay [3], 6.49 upbm affinity estimate (log intensity, higher = more binding, comparable within an allelic series); in [4], 6.34 upbm affinity estimate (log intensity, higher = more binding, comparable within an allelic series); in assay [5] it was 6.48 upbm affinity estimate (log intensity, higher = more binding, comparable within an allelic series).

As for CAGGTCGG, the binding signal in assay [1] was 6.41 upbm affinity estimate (log intensity, higher = more binding, comparable within an allelic series); in [2], 6.42 upbm affinity estimate (log intensity, higher = more binding, comparable within an allelic series); in assay [3], 6.6 upbm affinity estimate (log intensity, higher = more binding, comparable within an allelic series); in assay [4], 6.48 upbm affinity estimate (log intensity, higher = more binding, comparable within an allelic series); in assay [5], 6.57 upbm affinity estimate (log intensity, higher = more binding, comparable within an allelic series).

Consider AGCGTTCG, for which the binding signal in [1] is 6.54 upbm affinity estimate (log intensity, higher = more binding, comparable within an allelic series); in assay [2] it was 6.5 upbm affinity estimate (log intensity, higher = more binding, comparable within an allelic series); in assay [3], 6.53 upbm affinity estimate (log intensity, higher = more binding, comparable within an allelic series); in assay [4], 6.53 upbm affinity estimate (log intensity, higher = more binding, comparable within an allelic series); in assay [5], 6.63 upbm affinity estimate (log intensity, higher = more binding, comparable within an allelic series).

For GCCTGGCC, the binding signal in assay [1] is 6.59 upbm affinity estimate (log intensity, higher = more binding, comparable within an allelic series); in assay [2] it was 6.61 upbm affinity estimate (log intensity, higher = more binding, comparable within an allelic series); in assay [3], 6.46 upbm affinity estimate (log intensity, higher = more binding, comparable within an allelic series); in assay [4], 6.51 upbm affinity estimate (log intensity, higher = more binding, comparable within an allelic series); in [5], 6.6 upbm affinity estimate (log intensity, higher = more binding, comparable within an allelic series).

AAGTTCCC: the binding signal in [1] is 6.43 upbm affinity estimate (log intensity, higher = more binding, comparable within an allelic series); in assay [2] it was 6.39 upbm affinity estimate (log intensity, higher = more binding, comparable within an allelic series); in assay [3] it was 6.56 upbm affinity estimate (log intensity, higher = more binding, comparable within an allelic series); in assay [4], 6.49 upbm affinity estimate (log intensity, higher = more binding, comparable within an allelic series); in assay [5], 6.65 upbm affinity estimate (log intensity, higher = more binding, comparable within an allelic series).

For GACGCCGC, the binding signal in assay [6] is 7.74 upbm affinity estimate (log intensity, higher = more binding, comparable within an allelic series); in assay [7], 8.08 upbm affinity estimate (log intensity, higher = more binding, comparable within an allelic series); in assay [8], 9.17 upbm affinity estimate (log intensity, higher = more binding, comparable within an allelic series); in assay [9], 9.29 upbm affinity estimate (log intensity, higher = more binding, comparable within an allelic series); in assay [10], 7.51 upbm affinity estimate (log intensity, higher = more binding, comparable within an allelic series); in assay [11], 9.27 upbm affinity estimate (log intensity, higher = more binding, comparable within an allelic series). For the same sequence, the binding signal is 8.14 upbm affinity estimate (log intensity, higher = more binding, comparable within an allelic series) in assay [12]; 9.2 upbm affinity estimate (log intensity, higher = more binding, comparable within an allelic series) in [13]; 9.15 upbm affinity estimate (log intensity, higher = more binding, comparable within an allelic series) in assay [14]; 9.2 upbm affinity estimate (log intensity, higher = more binding, comparable within an allelic series) in assay [15]; 9.18 upbm affinity estimate (log intensity, higher = more binding, comparable within an allelic series) in assay [16]; 8.18 upbm affinity estimate (log intensity, higher = more binding, comparable within an allelic series) in assay [17].

For the sequence AATACATA, the binding signal in assay [1] is 7.62 upbm affinity estimate (log intensity, higher = more binding, comparable within an allelic series); in assay [2], 7.7 upbm affinity estimate (log intensity, higher = more binding, comparable within an allelic series); in assay [3], 7.3 upbm affinity estimate (log intensity, higher = more binding, comparable within an allelic series); in [4], 7.6 upbm affinity estimate (log intensity, higher = more binding, comparable within an allelic series); in [5], 7.4 upbm affinity estimate (log intensity, higher = more binding, comparable within an allelic series).
